Hit rate of the full screen: of about 96,000 compounds, about 20,000 (21%) were called active. Only a sample is shown. Values without a mark were called inactive.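 The calls were made as follows: active = CYP2C19 inhibition above a set limit at 5 µM in the primary screen (cut at about 50% in these data); inactive = the rest.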

Chain of Cytochrome P450 2C19 (Homo sapiens) (P33261 whole entry, looked up): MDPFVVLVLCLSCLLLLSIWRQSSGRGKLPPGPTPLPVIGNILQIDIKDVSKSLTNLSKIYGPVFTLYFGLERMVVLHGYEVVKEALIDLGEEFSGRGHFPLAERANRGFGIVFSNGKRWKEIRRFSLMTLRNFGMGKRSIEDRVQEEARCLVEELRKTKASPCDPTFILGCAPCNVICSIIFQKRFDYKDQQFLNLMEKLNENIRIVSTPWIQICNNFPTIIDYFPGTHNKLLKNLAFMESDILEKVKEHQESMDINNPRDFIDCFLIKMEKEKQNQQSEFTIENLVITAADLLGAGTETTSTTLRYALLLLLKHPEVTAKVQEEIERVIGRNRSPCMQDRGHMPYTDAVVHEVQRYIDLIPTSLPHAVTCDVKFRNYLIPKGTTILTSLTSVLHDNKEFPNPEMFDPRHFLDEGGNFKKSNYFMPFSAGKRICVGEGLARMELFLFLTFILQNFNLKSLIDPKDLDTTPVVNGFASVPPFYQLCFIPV

This assay addresses Cytochrome P450 2C19 (Homo sapiens) (UniProt P33261). The experiment in a line: blockers of cytochrome P450 2C19 activity – biochemical, luminescence, ADME assay, primary screen (AID 778).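 Also: plate controls were negative control wells for no effect and 2.5 mM tranylcypromine positive control for full effect.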 The note with it: CYP2C19 Supersomes, luciferin-H EGE luminescence, 30 min; at 5 µM; active compounds read high.
In the case of `Cc1cc(C)nc(NC(=O)C(C)N2C(=O)c3ccccc3C2=O)n1` (centres undefined), the inhibition was -21.4%. To `CCc1ccccc1NC(=O)CN(C)S(=O)(=O)c1ccc2c(c1)c(=O)n(C)c(=O)n2C` belongs 7.1%. With `O=C(O)CCC(=O)N(Cc1cccs1)Cc1cccs1`, the inhibition was -5.7%. Consider `O=C1c2ccncc2C(=O)N1C1CCCCC1`, for which the inhibition is -1.7%. To `CCc1nnc(NC(=O)c2ccc(S(=O)(=O)NC3CCCCC3)cc2)s1` belongs 14.5%.

For `COc1cc(C2C(C(=O)c3ccc(C)o3)=C(O)C(=O)N2CCc2ccccc2)ccc1O` (centres undefined), the inhibition is -1.7%.

With `O=C(Nc1ccccc1Cl)O/N=C(/c1ccccc1)c1ccccn1`, the inhibition is 21.3%. To `NC(=NC(=O)c1ccccc1)C1=C(O)CCC1=O` belongs -8%; to `CN(CCCC(=O)Nc1nccs1)S(=O)(=O)c1ccc(Cl)cc1`, 51% (active). As to `Nc1c(-c2cccc(Cl)c2)cnn1-c1cccc([N+](=O)[O-])c1`, the inhibition is 24%. Take `COC(=O)c1cccc(NC(=O)CSc2nc(C)cc(=O)[nH]2)c1`: the inhibition is 20.8%. The result for `C=CCN(N=Nc1cccc([N+](=O)[O-])c1)c1cccc([N+](=O)[O-])c1` reads 19.3%; that for `N#C/C(=C1\CCCN1)c1nc(-c2ccccc2)cs1`, 54.2% (active); that for `Cc1ccc(CS(=O)(=O)CCC(=O)NC2CC2)cc1`, 9.7%.

Consider `COc1ccc(CC(=O)n2nc(-c3cccnc3)nc2N)cc1`, for which the inhibition was 22.6%. To `CCN1C(=O)C(CC(=O)Nc2cc(C)ccc2C)SC1=Nc1ccc(S(N)(=O)=O)cc1` (centres undefined) belongs 17.6%. The result for `Cc1cccc(NC(=O)CSc2nnc(NC(=O)CN3CCOCC3)s2)c1` reads 0.9%; that for `Fc1ccc(CSc2nnc(-c3cc4c(s3)-c3ccccc3CC4)o2)cc1`, 31.9%; that for `C=C(C)CSc1nc(N)c2c3c(sc2n1)CCC3`, 60.4% (active).

Turning to `CC1CCc2c(sc3c2C2=NS(=O)(=O)CCN2C=N3)C1` (centres undefined), the inhibition is -10%. To `CC1Cc2cc(/C(O)=C3\C(=O)C(=O)N(CCN4CCOCC4)C3c3ccccc3F)ccc2O1` (centres undefined) belongs -2.6%. Turning to `CCN(CC(=O)NC1CCS(=O)(=O)C1)c1nc(-c2cccnc2)nc2ccccc12` (centres undefined), the inhibition was 4.6%. The result for `CCOc1cc(S(=O)(=O)NCc2ccc3c(c2)OCO3)ccc1F` reads 91.8% (active).

Turning to `CCC(c1nnnn1Cc1ccco1)N(CCc1ccccc1)Cc1cc2cccc(C)c2[nH]c1=O` (centres undefined), the inhibition is 38.3%. The result for `CC1Cc2ccccc2N1C(=O)Cn1cnc2ccccc2c1=O` (centres undefined) reads 9.8%. The result for `CCc1nc(N2CCN(c3nc(C)cc(C)n3)CC2)c2oc3ccccc3c2n1` reads 8.3%. The result for `COc1ccccc1Cc1nc(-c2ccc(C)cc2)no1` reads 35.6%; that for `COc1ccc(/C(O)=C2\C(=O)C(=O)N(Cc3ccco3)C2c2ccc(OC)cc2OC)cc1` (centres undefined), 3.4%; that for `COCCCNC(=O)CCc1nc2cccnc2n1Cc1ccc(OC)cc1`, -3%.

As to `CC(C)CNC(=O)c1cc(-c2ccc(Br)cc2)on1`, the inhibition was -6.3%. For the compound `CCn1c(SCC(=O)NCC2CCCO2)nc2cc(S(=O)(=O)N3CCCCC3)ccc21` (centres undefined), the inhibition was 11%. The result for `COc1cc(C(=O)Nc2oc(-c3ccccc3)c(-c3ccccc3)c2C#N)cc(OC)c1OC` reads 27.1%; that for `Cc1cc(C(=O)OCC(=O)c2c(N)n(C)c(=O)n(C)c2=O)c(C)o1`, 7.9%. To `COc1ccc(CCN(C(=O)COc2ccccc2)c2nc(-c3ccccc3)cs2)cc1OC` belongs 35.3%; to `Cc1nn(CC(=O)Nc2nc3ccccc3s2)c(C)c1[N+](=O)[O-]`, 52.2% (active); to `Cc1cccc(N2CCN(C(=O)C3CCN(S(=O)(=O)c4cnc[nH]4)CC3)CC2)c1C`, 7.9%.

With `CS(=O)(=O)c1ccc2nc(NC(=O)CN3CCCCCC3)sc2c1`, the inhibition was -6%. To `CCN(c1ccc2c(c1)OCO2)S(=O)(=O)c1cc(Br)cc2c1N(C(=O)C1CC1)CC2` belongs 51.5% (active); to `Cc1ccc(C)c(NC(=O)C2CCCN2C(=O)OC(C)(C)C)c1` (centres undefined), 11.7%; to `CCCCNC(=O)CCNC(=O)c1ccc(C(C)(C)C)cc1`, 31.5%. For `Cc1ccc(SCCC(=O)OCC(=O)Nc2ncc(Cl)cc2Cl)cc1`, the inhibition was 24%. For `CC(=O)c1cccc(NC(=O)C2CCCN2S(=O)(=O)c2cccc3nsnc23)c1` (centres undefined), the inhibition is 22.5%. The result for `CC(=O)Nc1nonc1-c1nc2ccccc2n1Cc1ccccn1` reads -7.6%. To `CCC(=O)Nc1sc(C(=O)N2CCCCC2)c(C)c1C#N` belongs 19.7%; to `Cn1c(=O)oc2cc(S(=O)(=O)N3CCC(C(=O)Nc4ccc(OC(F)(F)F)cc4)CC3)ccc21`, 30.4%. With `OCCNc1nc2ccccc2n1-c1ncnc2sc3c(c12)CCC3`, the inhibition was -6%. As for `Cc1cc(C)c2nc(NC(=O)c3ccc4c(c3)OCO4)sc2c1`, the inhibition is -1.4%. To `O=c1c2ccccc2nc2n1C(CSCc1ccccc1)CS2` (centres undefined) belongs 63.8% (active); to `c1ccc(-c2nnc(SCc3nc4ccccc4[nH]3)o2)cc1`, 95.2% (active). To `CCCCNC(=O)CCn1c(=S)[nH]c2cc3c(cc2c1=O)OCO3` belongs 41.9%. Consider `CC(=O)Nc1ccn(Cc2c(F)cccc2Cl)n1`, for which the inhibition was 48.9%. As for `CCNC(=S)NNC(=O)Cc1ccccc1`, the inhibition is 18.2%. The result for `Nc1c(C(=O)NCc2ccccc2)nnn1Cc1cccc(Cl)c1` reads 6.4%; that for `COc1ccc(-n2c(Cc3cccn3C)nnc2SCC(=O)Nc2cc(C)cc(C)c2)cc1`, 20.6%; that for `CCOc1ccc(CCNC(=O)C(CC)n2nc(C)n3c(cc4sccc43)c2=O)cc1OCC` (centres undefined), 57.8% (active). As to `Cc1cc2nc(-c3ccc(NC(=O)c4cccnc4)cc3)oc2cc1C`, the inhibition is -3.8%. The result for `CCOc1ccc(Nc2nc(Cc3nnc(SCC(=O)NC4CCCC4)n3C)cs2)cc1` reads 53.4% (active); that for `CCOC(=O)C1C(=O)C=C(c2ccc(OC)cc2)CC1c1ccco1` (centres undefined), 28.1%. To `CC(CN1CCCCC1)OC(=O)c1ccccc1Cl` (centres undefined) belongs 38.8%. In the case of `Cc1ccc(S(=O)(=O)NCC(=O)N(CC(=O)NC(C)(C)C)Cc2cccs2)cc1`, the inhibition is -10.5%. On to `CCOC(=O)c1c(NC(=O)CSc2nnc(CN3CCOCC3)n2C)sc2c1CCCC2`, for which the inhibition was 48.7%. On to `COCCNS(=O)(=O)c1cc(Br)ccc1OC`, for which the inhibition is 66.9% (active). As to `COc1ccc(C(=O)Nc2ccc(CN3CCOCC3)cc2)cc1`, the inhibition is 16.2%. On to `Cc1cccc(NC(=O)c2ccccc2NC(=O)C(C)(C)C)n1`, for which the inhibition was 30.7%.

As for `Cc1[nH][nH]c(=O)c1N=Nc1ccccc1`, the inhibition was 13.3%.

Take `CN(C(=O)COc1nnc(-c2cccs2)c(-c2cccs2)n1)c1ccccc1`: the inhibition is 75.5% (active).

`COc1ccc(CCNC(=O)C2CCN(c3nn4c(=O)cc(C)nc4s3)CC2)cc1OC`: the inhibition is -7%. As for `O=C(NCCN1CCN(Cc2ccccc2)CC1)c1cc2c(=O)[nH]c3ccccc3c2s1`, the inhibition was -2.7%. The result for `CCOC(=O)N1CCN(CC(=O)c2ccc3c(c2)CCN3)CC1` reads 34.1%; that for `CCCOc1ccccc1C1CC(=O)Nc2cc3c(cc21)OCO3` (centres undefined), 99.3% (active). On to `O=C(OCN1C(=O)c2ccccc2C1=O)/C(=C\c1ccco1)NC(=O)c1ccccc1`, for which the inhibition was 17.6%. As for `O=C(NC12CC3CC(CC(C3)C1)C2)N1CCCC(CO)C1` (centres undefined), the inhibition was 6.5%. Consider `CCCn1c(SCC(=O)c2ccc3c(c2)OCCO3)nnc1C(C)C`, for which the inhibition was 16.5%. Consider `O=C(O)C1CC(=O)N(Cc2cccnc2)C1` (centres undefined), for which the inhibition was -2.1%. `O=C(Cc1ccc(-n2c(=O)[nH]c3ccccc3c2=O)cc1)N1CCN(c2cccc(Cl)c2)CC1`: the inhibition was 40.3%.

In the case of `CC(C)Cn1c(CN(Cc2ccccc2)Cc2ccccc2)nc2c1c(=O)n(C)c(=O)n2C`, the inhibition was 17.7%. To `CC(C)CCNC(=O)Cn1c(=O)oc2cc(S(=O)(=O)N3CC(C)CC(C)C3)ccc21` (centres undefined) belongs 19.4%.

Turning to `CCOc1ccc(S(=O)(=O)N(CC(=O)O)c2ccccc2)cc1`, the inhibition is 2.3%.

Regarding `CCc1ccccc1NC(=O)CSc1nnc([C@@H](NC(=O)OC(C)(C)C)C(C)C)o1`, the inhibition was 8%. The result for `CCOC(=O)CCP(=O)(O)C(O)(c1ccccc1)c1ccccc1` reads -0.4%. The result for `CCC(Sc1nncn1C)C(=O)Nc1nnc(-c2ccc(Cl)cc2)s1` (centres undefined) reads 17.4%. To `Cc1ncc(CC(=O)n2cc(C(=O)c3cc(Cl)ccc3O)cn2)s1` belongs 61% (active); to `CCn1c(=N)c(C(=O)NCCCOC)cc2c(=O)n3cccc(C)c3nc21`, -9.8%; to `O=C(Nc1ccccc1)c1ccc2c(c1)OCO2`, 81.4% (active). On to `CC(=O)NC(Cc1ccc(F)cc1)C(=O)O` (centres undefined), for which the inhibition is -5.1%. To `C#CCN1C(=O)C(O)(CC(=O)c2cc(OC)ccc2OC)c2ccccc21` (centres undefined) belongs 51.5% (active); to `COC(=O)c1ccc(NC(=O)Nc2ccc(C)cc2)cc1`, 2.9%.

On to `CC(C)C(c1nnnn1C1CCCC1)N1CCN(c2ccccc2F)CC1` (centres undefined), for which the inhibition was 8%. To `O=C(/C=C/Sc1ncn[nH]1)c1ccc(Cl)cc1` belongs 38.2%; to `Cc1cc(/C=C2/SC(=O)N(CC(=O)OC(C)C)C2=O)c(C)n1C`, 1.6%; to `Cc1cc(C(=O)CSc2nc(N)cc(=O)[nH]2)c(C)n1CCc1ccc(Cl)cc1`, 37%. The result for `CCN(CC)C(=O)CC1(c2ccccc2OC)CCOC(C(C)C)C1` (centres undefined) reads 73.3% (active).

`COc1cc(/C=C(/NC(=O)c2ccccc2)C(=O)Nc2cccc(O)c2)c([N+](=O)[O-])cc1OC`: the inhibition was 6.1%. As for `CCOC(=O)c1c(C2CC2)csc1NC(=O)CSCc1c(C)noc1C`, the inhibition was 64% (active). To `Nc1nonc1-c1nc2ccccc2n1Cc1ccc(F)cc1` belongs 44.1%; to `COC(=O)C1=C(C)NC2=C(C(=O)c3ccccc32)C1c1ccc(-c2ccc(C(=O)O)cc2)o1` (centres undefined), 44.5%.

On to `Cc1nc(SCC(=O)N2CC(=O)Nc3ccccc32)c2c(C)c(C)sc2n1`, for which the inhibition was 49.9%. To `CCOC(=O)C1=C(CNC2CCCCC2)NC(=O)NC1c1cc(C)ccc1C` (centres undefined) belongs 97.1% (active). Regarding `Cc1cc(NC(=O)COc2ccc(Cl)cc2Cl)n(CCC#N)n1`, the inhibition was 99.1% (active).

These data come from PubChem BioAssay AID778 (Sanford-Burnham Center for Chemical Genomics, 2007).
